Laboratory results taken from PubChem BioAssay (Tox21).
Records with an inconclusive call do not appear. Calls of active or inactive are those of the source. Calls follow the shape of the full dose curve.

What was measured:
[1] = biological target: Acetylcholinesterase (Homo sapiens) (UniProt P22303); assay: Acetylcholinesterase (AChE) small molecule antagonists: colormetric cell-based qHTS assay (AID 1347395); also: nearly all actives have a fitted effect of over 30% in size
Outline: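 Colorimetric read-out: DTNB detects thiocholine released when cellular AChE in SH-SY5Y cells hydrolyses acetylthiocholine. Cells attached overnight, received compound for 30 min at 37 C, then substrate mix for 90 min at 37 C.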

[2] = biological target: Acetylcholinesterase (Homo sapiens) (UniProt P22303); assay: Acetylcholinesterase (AChE) small molecule antagonists: enzyme-based qHTS assay (AID 1347397); conditions: Potency: AChE enzyme activity inhibition; outcome: AChE enzyme activity inhibition; also: nearly all actives have a fitted effect of over 55% in size
Outline: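 rhAChE 50 mU/mL (dispensed) + cpd or DMSO, 30 min RT; add DTNB/acetylthiocholine cocktail, 10 min RT; colorimetric thiocholine readout. qHTS, 1536-well format.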

[3] = biological target: Acetylcholinesterase (Homo sapiens) (UniProt P22303); assay: Acetylcholinesterase (AChE) small molecule antagonists: fluorescence cell-based qHTS assay (AID 1347398); conditions: Potency: AChE activity; outcome: AChE activity; also: nearly all actives have a fitted effect of over 50% in size
Outline: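 Read-out is Thiolite Green fluorescence at Ex/Em = 490/520 nm, formed by reaction with thiocholine released when cellular AChE in SH-SY5Y cells hydrolyzes acetylthiocholine. Compounds were preincubated 30 min at 37 C before substrate.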

[4] = biological target: Acetylcholinesterase (Homo sapiens) (UniProt P22303); assay: Acetylcholinesterase (AChE) small molecule antagonists: enzyme-based qHTS assay with human liver microsomes (AID 1347399); conditions: Potency: qHTS inhibition; outcome: qHTS inhibition; also: nearly all actives have a fitted effect of over 60% in size
Outline: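 Recombinant human AChE (50 mU/mL in the enzyme mix) and human liver microsomes (0.25 mg/mL final) were preincubated with compound and NADPH (0.25 mg/mL final) for 30 min at 37 C. Acetylthiocholine/DTNB was then added; thiocholine was read colorimetrically after 10 min at room temperature.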
% is scaled to controls: 0 for no effect and ±100 for the full control effect.

Chain of Acetylcholinesterase (Homo sapiens) (P22303 whole entry, looked up): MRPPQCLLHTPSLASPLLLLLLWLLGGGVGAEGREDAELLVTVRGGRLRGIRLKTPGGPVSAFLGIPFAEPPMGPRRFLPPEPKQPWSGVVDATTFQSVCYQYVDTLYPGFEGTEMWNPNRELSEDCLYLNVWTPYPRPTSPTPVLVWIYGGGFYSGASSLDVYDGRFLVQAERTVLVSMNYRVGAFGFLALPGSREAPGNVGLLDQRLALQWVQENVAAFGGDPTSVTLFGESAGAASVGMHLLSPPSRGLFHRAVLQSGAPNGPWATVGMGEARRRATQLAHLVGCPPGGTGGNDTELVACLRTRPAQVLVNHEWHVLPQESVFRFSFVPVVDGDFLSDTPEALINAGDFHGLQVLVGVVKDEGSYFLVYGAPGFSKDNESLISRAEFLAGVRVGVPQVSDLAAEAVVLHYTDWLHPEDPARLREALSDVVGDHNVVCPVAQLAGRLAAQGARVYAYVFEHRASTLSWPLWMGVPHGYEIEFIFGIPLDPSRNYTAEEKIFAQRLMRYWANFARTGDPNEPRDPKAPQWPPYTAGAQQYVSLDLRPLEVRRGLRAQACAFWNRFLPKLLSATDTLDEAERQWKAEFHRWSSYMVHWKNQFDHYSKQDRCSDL

CCC(=O)O[C@H]1[C@H](O[C@@H]2[C@@H](C)[C@H](O[C@H]3C[C@@](C)(OC)[C@@H](O)[C@H](C)O3)[C@@H](C)C(=O)O[C@H](CC)[C@@](C)(O)[C@H](O)[C@@H](C)C(=O)[C@H](C)C[C@@]2(C)O)O[C@H](C)C[C@@H]1N(C)C
inactive: Potency [1] | Potency [2] | Potency [3] | Potency [4]

O=C1OC(=O)C2CC=CCC12 (stereo not given)
inactive: Potency [1] | Potency [2] | Potency [3] | Potency [4]

Cc1cc(F)ccc1-c1cc(N2CC[C@@H](O)[C@H]2CO)ncc1N(C)C(=O)C(C)(C)c1cc(C(F)(F)F)cc(C(F)(F)F)c1
inactive: Potency [1] | Potency [2] | Potency [3] | Potency [4]

CCCCCCCCCCCCCC(=O)OC(C)C
inactive: Potency [1] | Potency [2] | Potency [3] | Potency [4]

CC(CN(CCN(CC(C)OCCO)CC(C)OCCO)CC(C)OCCO)OCCO (stereo not given)
inactive: Potency [1] | Potency [2] | Potency [3] | Potency [4]

O=C(O)CCCCCCCCCC(=O)O
inactive: Potency [1] | Potency [2] | Potency [3] | Potency [4]

CCC1OCC(COc2ccc(Oc3ccccc3)cc2)O1 (stereo not given)
inactive: Potency [1] | Potency [2] | Potency [3] | Potency [4]

CC(C)Oc1ccc2c(=O)c(-c3ccccc3)coc2c1
inactive: Potency [1] | Potency [2] | Potency [3] | Potency [4]

CNC1CCCN(c2c(F)cc3c(=O)c(C(=O)O)cn(C4CC4)c3c2OC)C1 (stereo not given)
inactive: Potency [1] | Potency [2] | Potency [3] | Potency [4]

CCCCOC(=O)COc1ccc(Cl)cc1Cl
inactive: Potency [1] | Potency [2] | Potency [3] | Potency [4]

NCCOCCOCCN
inactive: Potency [1] | Potency [2] | Potency [3] | Potency [4]

CCCCOCC(C)O (stereo not given)
inactive: Potency [1] | Potency [2] | Potency [3] | Potency [4]

CSc1cnc(C)cn1
inactive: Potency [1] | Potency [2] | Potency [3] | Potency [4]

C[Si](C)(CCCN)O[Si](C)(C)CCCN
inactive: Potency [1] | Potency [2] | Potency [3] | Potency [4]

Cc1nc2ccccc2c(=O)o1
inactive: Potency [1] | Potency [2] | Potency [3] | Potency [4]

O=C(Nc1ccccc1)c1cc([N+](=O)[O-])ccc1Cl
inactive: Potency [1] | Potency [2] | Potency [3] | Potency [4]

CCCCCC(=O)O
inactive: Potency [1] | Potency [2] | Potency [3] | Potency [4]

CC1=Nc2ccccc2C1(C)C
inactive: Potency [1] | Potency [2] | Potency [3] | Potency [4]

CC(C)(C)c1cc(Cc2cc(C(C)(C)C)c(O)c(C(C)(C)C)c2)cc(C(C)(C)C)c1O
inactive: Potency [1] | Potency [2] | Potency [3] | Potency [4]

CC(=O)CCC(C)C
inactive: Potency [1] | Potency [2] | Potency [3] | Potency [4]

CCN(CC)CC(=O)Oc1ccc(NC(C)=O)cc1
inactive: Potency [1] | Potency [2] | Potency [3] | Potency [4]

CCC(C)(CCC(C)C)C(=O)[O-].CCC(C)(CCC(C)C)C(=O)[O-].[Zn+2] (stereo not given)
inactive: Potency [1] | Potency [2] | Potency [3] | Potency [4]

CCCOc1ccccc1-c1nc2n[nH]nc2c(=O)[nH]1
inactive: Potency [1] | Potency [2] | Potency [3] | Potency [4]

C/C=C/c1ccc(OCC)c(O)c1
inactive: Potency [1] | Potency [2] | Potency [3] | Potency [4]

CCCCSCCCC
inactive: Potency [1] | Potency [2] | Potency [3] | Potency [4]

CC(=O)OC/C=C(C)/C=C/C=C(C)/C=C/C1=C(C)CCCC1(C)C
inactive: Potency [1] | Potency [2] | Potency [3] | Potency [4]

CC(C)COC(=O)c1ccccc1O
inactive: Potency [1] | Potency [2] | Potency [3] | Potency [4]

Nc1nc(F)nc2c1ncn2[C@@H]1O[C@H](CO)[C@@H](O)[C@@H]1O
inactive: Potency [1] | Potency [2] | Potency [3] | Potency [4]

CO[C@H]1C=CO[C@@]2(C)Oc3c(C)c(O)c4c(O)c(c5c(c4c3C2=O)=NC2(CCN(CC(C)C)CC2)N=5)NC(=O)/C(C)=C\C=C/[C@H](C)[C@H](O)[C@@H](C)[C@@H](O)[C@@H](C)[C@H](OC(C)=O)[C@@H]1C
inactive: Potency [1] | Potency [2] | Potency [3] | Potency [4]

CC(=O)OC1CCCCC1
inactive: Potency [1] | Potency [2] | Potency [3] | Potency [4]

CCOC(=O)C1=C(C)NC(C)=C(C(=O)OCC)C1c1ccccc1/C=C/C(=O)OC(C)(C)C
inactive: Potency [1] | Potency [2] | Potency [3] | Potency [4]

CC1=NC(C)OC1C (stereo not given)
inactive: Potency [1] | Potency [2] | Potency [3] | Potency [4]

O=C(O)Cn1c(C(=O)Nc2nc(-c3ccccc3Cl)cs2)cc2ccccc21
inactive: Potency [1] | Potency [2] | Potency [3] | Potency [4]

O=Cc1ccc(Cl)cc1
inactive: Potency [1] | Potency [2] | Potency [3] | Potency [4]

CCOC(=O)CN1CCCC1=O
inactive: Potency [1] | Potency [2] | Potency [3] | Potency [4]

CC1COc2ccccc2N1C(=O)C(Cl)Cl (stereo not given)
inactive: Potency [1] | Potency [2] | Potency [3] | Potency [4]

CC(C)C(=O)c1c(C(C)C)nn2ccccc12
inactive: Potency [1] | Potency [2] | Potency [3] | Potency [4]

Fc1ccccc1
inactive: Potency [1] | Potency [2] | Potency [3] | Potency [4]

CCN(CC)c1ccc(C(=O)c2ccccc2C(=O)O)c(O)c1
inactive: Potency [1] | Potency [2] | Potency [3] | Potency [4]

N[C@H](C(=O)O)c1ccc(O)cc1
inactive: activity, negative = inhibition [1] 0% [at 23.6 µM] | activity change, negative = inhibition [2] 0.185% [at 23.6 µM] | activity change, negative = inhibition [3] 10.4% [at 23.8 µM] | activity change, negative = inhibition [4] -0.0013% [at 23.6 µM]

CC(C)c1ccc(C=O)cc1
inactive: Potency [1] | Potency [2] | Potency [3] | Potency [4]

O=[N+]([O-])c1nccn1CO[C@@H](CO)[C@H](O)CO
inactive: Potency [1] | Potency [2] | Potency [3] | Potency [4]

C=C[Si](C)(C)Cl
inactive: activity, negative = inhibition [1] 1.82% [at 10.5 µM] | activity change, negative = inhibition [2] 0.136% [at 10.5 µM] | activity change, negative = inhibition [3] -9.61% [at 10.5 µM] | activity change, negative = inhibition [4] -5.99% [at 10.5 µM]

Cc1cc(Br)ccc1NC(=O)CCl
inactive: Potency [1] | Potency [2] | Potency [3] | Potency [4]

O=c1c2ccccc2oc2ccccc12
inactive: Potency [1] | Potency [2] | Potency [3] | Potency [4]

CC1CN(c2ccccc2)NC1=O (stereo not given)
inactive: Potency [1] | Potency [2] | Potency [3] | Potency [4]

Cc1c(N(C)CS(=O)(=O)O)c(=O)n(-c2ccccc2)n1C
inactive: Potency [1] | Potency [2] | Potency [3] | Potency [4]

CC(C)=CCOC(=O)c1ccccc1
inactive: Potency [1] | Potency [2] | Potency [3] | Potency [4]

CC(C)(C)OC(=O)c1cccc(N)c1
inactive: Potency [1] | Potency [2] | Potency [3] | Potency [4]

CCOC(=O)c1ccc(OC(=O)CCCCCN=C(N)N)cc1
inactive: outcome [1] | outcome [2] | outcome [3] | outcome [4]

CC(C)(C)NC[C@H](O)COc1cccc2c1CCCC2=O
inactive: Potency [1] | Potency [2] | Potency [3] | Potency [4]

CC1(C)O[C@@H]2C[C@H]3[C@@H]4CCC5=CC(=O)C=C[C@]5(C)[C@H]4[C@@H](O)C[C@]3(C)[C@]2(C(=O)CO)O1
inactive: Potency [1] | Potency [2] | Potency [3] | Potency [4]

C(=C/c1ccccc1)/c1ccccc1
inactive: Potency [1] | Potency [2] | Potency [3] | Potency [4]

OC1CCCc2ccccc21 (stereo not given)
inactive: Potency [1] | Potency [2] | Potency [3] | Potency [4]

O=c1ccc2ccccc2o1
inactive: Potency [1] | Potency [2] | Potency [3] | Potency [4]

CC(CCO)CCCC(C)(C)O (stereo not given)
inactive: Potency [1] | Potency [2] | Potency [3] | Potency [4]

CCC(C)(C)CC
inactive: Potency [1] | Potency [2] | Potency [3] | Potency [4]

NCC1CCC(C(=O)Oc2ccc(CCC(=O)O)cc2)CC1 (stereo not given)
inactive: Potency [1] | Potency [2] | Potency [3] | Potency [4]

C=CCn1c(=O)n([C@@H]2O[C@H](CO)[C@@H](O)[C@H]2O)c2nc(N)[nH]c(=O)c21
inactive: Potency [1] | Potency [2] | Potency [3] | Potency [4]

CN1C(=O)CC[C@H]1c1cccnc1
inactive: Potency [1] | Potency [2] | Potency [3] | Potency [4]
